# Hit rate of the full screen: of about 13,000 compounds, about 3,200 (25%) showed an effect of 50% or more. Some of the results follow.
# Test system: P. falciparum stage V gametocytes
# Design: BacTiter-Glo ATP luminescence viability of purified stage V gametocytes in 384-well plates, per cent inhibition versus DMSO
# Conditions: 48 h, 5 µM; inhibitor
row,Structure (SMILES),% Inhibition [%]
1,Cn1cncc1-c1cc2c(Nc3ccc(OCc4ccccc4)cc3)ncnc2cn1 [TCMDC-137188],-27.44
2,CCCCCCn1c(Sc2ccc(C#N)c([N+](=O)[O-])c2)nnc1-c1ccc(OC)cc1 [TCMDC-135604],12.04
3,CCCNC(=O)c1ccc(N2CCC(c3ccccc3C)CC2)nc1 [TCMDC-134583],17.76
4,CC(=O)Nc1ccc(OCCN(CC(C)C)c2ccc(C(F)(F)F)c(C#N)c2)c(Cl)c1 [TCMDC-132793],18.14
5,CCNc1cc(CCCC(=O)OCC)nc(Nc2ccc(C)cc2)n1 [TCMDC-134018],-48.18
6,O=C(Nc1ccc(-c2cccc(-c3nc4ccc(C(F)(F)F)cc4[nH]3)c2)cc1)Nc1ccc(F)c(F)c1F [TCMDC-133228],-36.32
7,O=C(NCCc1cccc(Cl)c1Cl)c1cnc(N2CCN(c3ccncc3)CC2)c(Cl)c1 [TCMDC-134597],-18.32
8,O=C(/C=C/c1ccc(Cl)c(Cl)c1)N1CCC(CN2CCC(c3c[nH]c4ccc(O)cc34)CC2)CC1 [TCMDC-139786],94.36
9,CCCCCn1c(Sc2ccc(C#N)c([N+](=O)[O-])c2)nnc1-c1cccc(Cl)c1 [TCMDC-135593],-8.18
10,Cc1ccc(CNC(=O)[C@H](CCCN)Nc2nc(Nc3ccccc3)ncc2C)cc1 [TCMDC-134947],27.45
11,c1ccc(-c2cccnn2)cc1 [TCMDC-123929],-43.62
12,CC(C)NCc1ccc(-c2ccc(NS(=O)(=O)c3cccc4cccnc34)cc2)cc1 [TCMDC-136476],32.43
13,CCCCc1ccc(C(=O)NC2CCN(C[C@H](O)c3ccnc4ccc(OC)cc34)CC2)cc1 [TCMDC-141040],-10.19
14,OC(CN1CCN(C2CCCCC2)CC1)Cn1c2ccccc2c2cc(Br)ccc21 (centres unmarked) [TCMDC-124167],-21.87
15,CCc1c[nH]c2c(N3CCCCS3(=O)=O)cc(C(=O)N[C@@H](Cc3ccccc3)[C@H](O)CNCc3cccc(OC)c3)cc12 [TCMDC-134127],-6.303
16,CN(C)CCCN1CCN(C(=O)c2cccc(-c3noc(C(F)(F)F)n3)c2)CC1 [TCMDC-132384],-19.31
17,CO/C(=C\C=C\c1cc2cc(Cl)c(Cl)cc2[nH]1)C(=O)NC1CCN(CCOc2ccccc2)CC1 [TCMDC-139454],27.46
18,FC(F)(F)c1cccc(Nc2nc3ccccc3nc2Nc2cccc(C(F)(F)F)c2)c1 [TCMDC-124162],95.6
19,CCCOc1ccc(OCCCON2C(N)=NC(N)=NC2(C)C)cc1 [TCMDC-131737],9.517
20,c1ccc2c(c1)cc(CNCCCN1CCN(CCCNCc3cc4ccccc4c4ccccc34)CC1)c1ccccc12 [TCMDC-137914],113.5
21,Cc1onc(-c2ccccc2)c1C(=O)Nc1nc(-c2ccccn2)nc2ccsc12 [TCMDC-135272],-61.64
22,Oc1ccc2[nH]c(-c3ccc(F)cc3F)nc2c1CN1CCC(O)(c2ccccc2)CC1 [TCMDC-136532],-67.95

row,Structure (SMILES),% Inhibition [%]
1,CCOC(=O)COc1cccc(CNc2ccc3nc(N)nc(N)c3c2)c1 [TCMDC-137822],100.9
2,CCOC(=O)CNCC(=O)c1ccc(OCc2ccccc2)cc1 [TCMDC-131777],33.46
3,Cc1cnc(C(=O)Nc2cccc(-c3cccc(-c4nc5ccc(F)cc5[nH]4)c3)c2)cn1 [TCMDC-137027],68.21
4,Cc1ccc2nc(-c3ccc(C(=O)NC4CCN(Cc5ccccc5)CC4)s3)[nH]c2c1 [TCMDC-140399],-1.012
5,COc1cc(C)nc2ccc(NC(=O)Nc3cccc4ccccc34)cc12 [TCMDC-139397],-27.18
6,NC(=O)c1cccc(-n2ccc3cc(CNC4Cc5ccccc5C4)ccc32)c1 [TCMDC-133416],99.63
7,Cl.O=C(Oc1ccc(C2CNCCc3c2cc(OC(=O)c2ccc(O)cc2)c(OC(=O)c2ccc(O)cc2)c3Cl)cc1)c1ccc(O)cc1 (stereo not drawn) [TCMDC-141978],49.99
8,CC(C)C1CCc2nc(N)nc(N)c2C1 (centres unmarked) [TCMDC-137947],0.4281
9,O=C(NCC1CCN(Cc2cccc(C(F)(F)F)c2)C1)c1cc(-c2cccc(F)c2)cs1 (stereo not drawn) [TCMDC-134484],54.37
10,O=C1NCN(c2ccc(O)cc2)C12CCN(CCCC(c1ccc(F)cc1)c1ccc(F)cc1)CC2 [TCMDC-138052],-32.4
11,C=CC[C@H](C[C@H](O)[C@H](Cc1ccccc1)NC(=O)c1ccc(-c2cccnn2)cc1)C(=O)NC1CCCCC1 [TCMDC-141421],-14.32
12,CCCCCCCN(Cc1ccc(OC(C)(C)C(=O)OCC)cc1)C(=O)Nc1ccccc1OCC [TCMDC-137534],46.34
13,Cc1cc(C2CCN(CCCCNC(=O)c3ccc(NC(=O)c4ccc(Cl)cc4)cc3)CC2)c(C)cc1OCc1nccn1C [TCMDC-138326],1.081
14,Cc1ccc(Cl)cc1NC(=O)c1c(-c2ccccc2Cl)noc1C [TCMDC-124175],-15.67
15,Cc1ccc(-c2cnc(N)c3cc(-c4ccnc(N)n4)ccc23)cc1 [TCMDC-134544],25.6
16,CN1CCCC(CN2CCN(Cc3ccc(-c4ccc(-c5nc6ccc(F)cc6[nH]5)cc4)cc3)CC2)C1 (stereo not drawn) [TCMDC-133908],90.06
17,CC[C@H](C)CNC(=O)c1cccc(-c2cccc(CN3CCC(N4CCCC4)CC3)c2)n1 [TCMDC-134224],16.22
18,COc1ccc(C)c(Nc2ccnc(Nc3cccc(-c4nc5ccccc5[nH]4)c3)n2)c1 [TCMDC-138696],21
19,COc1cccc(-c2cccc(CNC3CCN(CC4Cn5c(=O)ccc6ccc(F)c4c65)CC3)c2)c1 (stereo not drawn) [TCMDC-134412],5.028
20,CCNc1cc(C(=O)N[C@@H](Cc2ccccc2)[C@H](O)CNC(C)(C)Cc2cccc(OC)c2)cc(N2CCCC2=O)c1 [TCMDC-134574],1.402
21,CN1CCC(C(=O)Nc2cccc(-c3ccc(-c4nc5cc(C(F)(F)F)ccc5[nH]4)s3)c2)CC1 [TCMDC-132184],18.99
22,O=C(/C=C/c1ccc(Cl)c(Cl)c1)NCCCCCN1CCC(C(=O)Nc2ccc(F)c(Cl)c2)CC1 [TCMDC-136112],0.5724

row,Structure (SMILES),% Inhibition [%]
1,CCc1c(CCNCCCCCCNC(C)Cc2ccc3c(c2CC)OCO3)ccc(OC)c1OC (stereo not drawn) [TCMDC-132052],111
2,O=C(Nc1ccccc1F)NC1CCN(c2ccnc(Nc3ccc(F)cc3)n2)C1 (centres unmarked) [TCMDC-133603],-76.2
3,O=C(/C=C/C=C/c1ccccc1)NC1CCC(CN2CCC(c3c[nH]c4ccccc34)CC2)CC1 (stereo not drawn) [TCMDC-139708],100.6
4,Cc1nc(C)c(CC(=O)Nc2ccc(-c3cccc(-c4nc5ccc(C(F)(F)F)cc5[nH]4)c3)cc2)s1 [TCMDC-136996],-50.06
5,CCCCCCn1c(Sc2ccc(C#N)c([N+](=O)[O-])c2)nnc1-c1ccccc1 [TCMDC-135607],41.57
6,CCCc1cc(Cc2cnc(N)nc2N)cc(CCC)c1OC [TCMDC-137694],-10.37
7,OC(CNCc1ccccc1OCc1ccccc1)c1cccc(C(F)(F)F)c1 (stereo not drawn) [TCMDC-140299],10.62
8,Cc1cccc2[nH]c(-c3cccc(-c4ccc(CN5CCN(CCO)CC5)cc4)c3)nc12 [TCMDC-133026],5.684
9,CCCC(CNCc1cccc(OC(F)(F)F)c1)CNc1cc(=O)c2ccccc2[nH]1 (stereo not drawn) [TCMDC-139429],83.68
10,NC(=NC1CC1)c1ccc2nc(CCCCCc3nc4ccc(C(N)=NC5CC5)cc4[nH]3)[nH]c2c1 [TCMDC-137236],9.891
11,Cc1ccc(Nc2nc(C)cc(N3CCN(CCc4ccccc4)CC3)n2)cc1 [TCMDC-134023],-10.5
12,N#Cc1ccc(/C=C/C(=O)NCCCCCN2CCCN(C(=O)Nc3ccc(Cl)c(C(F)(F)F)c3)CC2)cc1 [TCMDC-136110],28.79
13,N=c1n(CCN2CCCC2)c2ccccc2n1CC(O)c1ccc(Cl)c(Cl)c1 (centres unmarked) [TCMDC-124063],70.46
14,COc1cc2nc(N3CCC(CNC(=O)/C=C/c4ccccc4F)CC3)nc(N)c2cc1OC.Cl [TCMDC-138163],35.62
15,Cc1cccc2sc(N(CCCn3ccnc3)C(=O)C=Cc3cccs3)nc12 [TCMDC-124929],30.83
16,Cc1[nH]c2ccc(NS(C)(=O)=O)cc2c1C1CCN(CC2CCN(C(=O)/C=C/c3ccc(Cl)c(Cl)c3)CC2)CC1 [TCMDC-140125],-39.53
17,Cc1noc(=O)c2ccc(NC(=O)C(O)(CSc3ccccc3)CC(C)C)cc12 (centres unmarked) [TCMDC-135222],46.49
18,CC(C)N1CCN(C(=O)c2ccc(CN(C)CCCN3CCN(c4cccc(Cl)c4Cl)CC3)s2)CC1 [TCMDC-136526],84.79
19,O=C(NCCCCN1CCC(c2ccc3ccccc3c2O)CC1)c1ccc(NC(=O)c2ccc(Cl)cc2)cc1 [TCMDC-138654],82.05
20,CC(NC(=O)c1ccc(O)c(-c2ccc(Cl)c(Cl)c2)c1)C(=O)NCCN1CCCCC1 (centres unmarked) [TCMDC-140857],27.12
21,Cc1[nH]c2ccccc2c1C1CCN(CCCCNC(=O)c2ccc(-c3ccc(C#N)cc3)cc2)CC1 [TCMDC-138808],60.39
